Screening data deposited in PubChem BioAssay by Broad Institute.
F508del corr: F508del CFTR correction, initial screen, CFBE line, single point; activity (quench increase), % at 7.58 µM; 350,000 tested, 0.36% active; CFBE cells, YFP halide quenching; stimulated with forskolin plus potentiator P3; % fluorescence drop versus neutral controls;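 active = mean added fluorescence quench of at least 8% versus neutral control, with both replicates also reaching 8%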;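 note: cells transiently co-express mutant CFTR-F508del with the halide-sensitive YFP; corrector assay measuring rescue of mutant channel to the surface after 24 h compound exposure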
EWS-Fli inh: EWS/Fli-driven NR0B1 reporter inhibitors, primary screen, A673 cells, NR0B1 luciferase, luminescence, MLPCN library | viability-normalised | inhibition, % at 12.6 µM | 350,000 tested, 0.67% active | AID 651661, 2012;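 active = mean inhibition of at least 50% after viability correction, with every replicate also passing that limit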;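 note: firefly luciferase signal divided by Alamar Blue viability fluorescence both relative to DMSO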
PAX8 reporter: inhibitors of PAX8-driven TPO luciferase reporter, primary screen, RMG-I cells, single concentration. SteadyGlo, 24 h. inhibition, % at 12.6 µM. 360,000 tested, 1.2% active. AID 652154, 2013;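 active = mean replicate inhibition at least 60% with every replicate also reaching 60%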;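 note: luciferase light reporting Pax8 driven TPO promoter activity; plate controls were median of neutral control wells for no effect and mitoxantrone controls for full effect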
LGR2 antag: inhibitors of bursicon-induced LGR2 CRE-luciferase signal, primary screen, cell-based, HEK293, CRE-luciferase reporter, bursicon stimulation | Drosophila bursicon receptor LGR2 (rickets) | bursicon-stimulated, 4 h | inhibition, % at 9.99 µM | 380,000 tested, 0.35% active | AID 720647, 2013;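 active = drop in luminescence signal, shown as inhibition above about 50% in the replicate tests, limit read from the data, passing the limit was not always enough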;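 note: agonist challenge used bursicon conditioned medium at about half maximal strength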
* marks the source's active call; other numbers are inactive results; ? = inconclusive; nt = no result given. An excerpt weighted towards active compounds, which were near 1.8% of everything screened.

SMILES	F508del corr	EWS-Fli inh	PAX8 reporter	LGR2 antag
Cc1ccc(Oc2c(C(N)=O)cc([N+](=O)[O-])cc2[N+](=O)[O-])cc1	nt	nt	23	11
CC(/C=C/c1ccc(O)cc1)=NNc1ccccc1	18*	5	-11	4
C[C@H](CO)N1C[C@H](C)[C@H](CN(C)S(=O)(=O)c2ccc(Cl)cc2)Oc2c(NC(=O)NC3CCCCC3)cccc2C1=O	-3	20	92*	nt
C[C@H](CO)N1C[C@H](C)[C@H](CN(C)C(=O)NC2CCCC2)Oc2ncc(-c3cc4ccccc4o3)cc2C1=O	1	7	10	9
Cc1ccc(CCNC(=O)C2CC(c3cc(C(F)(F)F)cc(C(F)(F)F)c3)=NO2)cc1 (configuration not stated)	-1	-2	-17	4
CC(C)CC[n+]1ccccc1/C=C/c1ccc(N(C)C)cc1	-2	49	82*	21
COC(=O)/C(C#N)=C/c1ccc(OC(=O)c2ccccn2)cc1	nt	52*	1	7
Nc1nc(Sc2c([N+](=O)[O-])cc(C(F)(F)F)cc2[N+](=O)[O-])n[nH]1	-13	55*	21	-8
O=C1c2cccnc2Oc2ccc(Cl)cc2N1Cc1ccc(F)cc1	nt	nt	-23	15
Cc1ccc(N(C)S(=O)(=O)c2ccc(-c3cc(C)no3)s2)cc1	2	54*	26	-11
Cc1ccc(C(=O)NNC(=O)CCCN2C(=O)/C(=C/c3ccccc3Cl)SC2=S)cc1	-4	31	19	9
CC(CCc1ccccc1)N1CCN(Cc2ccccc2)CC1 (configuration not stated)	nt	6	-6	6
COc1cc(/C=N\NC(=O)c2ccc(-c3ccccc3)cc2)cc(OC)c1OC(C)=O	-6	nt	100*	-30
COc1cc(OC)c2c(-c3cccc(-c4ccc(OC)c(F)c4)c3)cc(=O)oc2c1	8.5*	39	89*	-27
Cc1ccc(C(=O)OC(C)C(=O)NC2CCCCC2C)s1 (configuration not stated)	-1	0	10	7
CCN1CCN(c2ccc(S(=O)(=O)N3CCCCC3)cc2NC(=O)/C=C/c2ccc([N+](=O)[O-])cc2)CC1	3	57*	41	1
C/C(=N\NC(=O)c1cccc2ccccc12)c1ccccn1	2	-32	65*	9
COc1ccc(NC(=O)CSc2nnc(Cn3cnc([N+](=O)[O-])n3)n2C)cc1	nt	nt	9	22
COc1ccc(-c2sc3ccc(OC)cc3c2C#Cc2cncn2C)cc1	1	-6	65*	-4
Cc1ccn2c(c1)nc(=S)n2C(=O)c1ccccc1	nt	71*	-6	nt
O=C(C[C@H]1C=C[C@@H](NC(=O)Nc2ccc(C(F)(F)F)cc2)[C@@H](CO)O1)NCCN1CCCC1	-2	-61	-10	-1
O=C1NC2=C(C(=O)CCC2)C(c2ccccc2)N1 (configuration not stated)	0	0	-11	-9
O=C(CCCN1C(=O)/C(=C\c2ccccc2)SC1=S)Nc1ccc(O)cc1	6	3	77*	-7
Cc1cc(Sc2nnc(N)s2)c2ccccc2n1	4	10	90*	58*
C=C1CCc2c([nH]c3ccc(OCC(C)C)cc23)C1=O	-1	?	111*	8
SMILES	F508del corr	EWS-Fli inh	PAX8 reporter	LGR2 antag
C[C@H]1CN([C@@H](C)CO)S(=O)(=O)c2ccc(C#Cc3ccccc3F)cc2O[C@@H]1CN(C)CC1CCOCC1	1	-3	90*	-9
CCc1ccc(-c2nc(CSCC(=O)N3CCN(c4ncccn4)CC3)c(C)o2)cc1	5	82*	20	4
COc1ccc(CN(C)C[C@H]2Oc3ccc(NS(C)(=O)=O)cc3C(=O)N([C@H](C)CO)C[C@H]2C)cc1	-2	-2	3	19
COC(=O)C(CC#Cc1ccc2c(c1)[C@]1(C(=O)N2)[C@H](c2ccc(O)cc2)N2[C@H](c3ccccc3)[C@H](c3ccccc3)OC(=O)[C@H]2[C@@H]1C(=O)N1CCc2cc(OC)c(OC)cc2C1)C(=O)OC	-1	14	12	nt
COc1ccc(-c2ccc3c(c2)[C@@H]2[C@@H](CCN2C(=O)NC2CCCCC2)[C@@H](CO)N3C)cc1	2	-4	85*	-12
COc1ccc(OC)c2c1C(=O)c1ccccc1C2=O	nt	nt	-14	nt
C/C=C/c1ccc([C@H]2[C@@H](CO)N3C(=O)CN(S(=O)(=O)c4cccc(F)c4)C[C@H]23)cc1	-2	17	nt	4
Cc1cccc(COc2ccccc2C(=O)NC2CCC(O)CC2)c1 (configuration not stated)	8.2*	1	-2	0
CCC1(Cc2ccccc2)NC(=O)c2ccccc2O1 (configuration not stated)	-1	-1	10	-26
COc1cccc(-c2nc(N3CCN(C)CC3)c3ccccc3n2)c1O	14*	6	-55	-9
COc1cc(C(=O)c2ccc3c(c2)OCO3)cc(OC)c1OC	2	?	-2	6
COc1ccc(N/N=C/c2c(C(=O)O)ccc3ccccc23)cc1	?	-20	62*	-11
CCN(CC(=O)Nc1ccc(OC)cc1)C(=O)c1cc(S(=O)(=O)N2CCOCC2)ccc1N1CCCC1	-6	14	69*	9
